Growth data for 27 compounds are collected here from PubChem BioAssay (NCI).

This is part of a sample that, as a whole, favours compounds with a hit. Of some 83,000 tested, about 20% had one in any assay.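 Results are percent growth after 48 hours of single-concentration exposure. 100 means growth as in untreated cells, lower positive values show inhibition; negative values down to -100 show cell death.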 Unmarked numbers belong to inactive results. The source made the active and inactive calls. How the source made its calls: active means growth percent below 10; inactive means the rest.

For the assay, the system named is COLO 205 colon. The experiment in a line: NCI-60 one-dose screen, 48 h (100 = growth as untreated, 0 = no growth, -100 = all killed). The following applies: 10 µM unless noted.
Take `CC(C)C[C@@H](NC(=O)[C@@H](Cc1ccccc1)NC(=O)c1cnccn1)B1Oc2ccc(C[C@H](NC(=O)[C@H](Cc3ccc4c(c3)OB([C@@H](CC(C)C)NC(=O)[C@@H](Cc3ccccc3)NC(=O)c3cnccn3)O4)NC(=O)[C@@H](N)CC3CCC4OB([C@@H](CC(C)C)NC(=O)[C@@H](CC5CCCCC5)NC(=O)C5CNCCN5)OC4C3)C(=O)NCCCC[C@@H]3NC(=O)[C@@H](Cc4ccccc4)NC(=O)[C@H](CC(=O)O)NC(=O)CNC(=O)[C@H](CCCNC(=N)N)NC3=O)cc2O1` (some centres not stated): the growth was -72.6% (active).

Turning to `CCc1nc(N)nc(N)c1C#CC(C)c1cc(-c2ccnc(C)c2)c2oc(C)nc2c1` (configuration not stated), the growth was 0.792% (active). Then `COc1ccc(/C=C/c2nc3ccccc3nc2/C=C/c2ccc(OC)cc2)cc1`, with 97.4%; and `Cc1nc(/N=C(\N)NC(=O)Nc2cccc([N+](=O)[O-])c2)sc1C`, with 90.6%.

As for `CCCCN(CCCC)CCCn1c(-c2ccccc2)ccc1-c1ccccc1`, the growth is 61.3%. With `Oc1ccc(N=Cc2ccccc2O)cc1`, the growth was 120%. On to `NC(N)=N/N=C(/c1ccccc1)c1ccc(F)cc1`, for which the growth is -47% (active). In the case of `COc1ccc(Nc2nc(SC)nc(-c3cccc([N+](=O)[O-])c3)c2C#N)cc1`, the growth was 81.5%.

Take `COc1ccc(CCNc2nc3c(c(=O)n(Cc4ccc(Br)cc4)c(=O)n3C)n2C)cc1OC`: the growth was 103%. In the case of `COc1cccc(Nc2nc(SC)nc(-c3cccc([N+](=O)[O-])c3)c2C#N)c1`, the growth was 82.1%.

On to `CCCCC/C(C=C(C#N)C#N)=C/c1ccccc1`, for which the growth is 86.5%. Then `Cn1c(=O)c2c(nc3n(-c4ccc(Cl)cc4Cl)c(Sc4nc(-c5ccccc5)c(C#N)c(=O)[nH]4)cn23)n(C)c1=O`, with 71.8%. With `Cc1ccc(C2=NN3C(C2)c2cc(Br)ccc2OC32CCN(Cc3ccccc3)CC2)o1` (configuration not stated), the growth is 105%. Next, `CCCCCCN(CCCCCC)C(=N)c1ccnc2ccccc12`: -74.7% (active). Turning to `O=C1Nc2c(ccc(Cl)c2Cl)/C1=C\c1ccc(C(F)(F)F)cc1`, the growth was 100%. As for `C=CC(=O)Nc1cccc(-c2nc(SC)nc(NCc3ccccc3)c2C#N)c1`, the growth was 98%. Next, `CC1=CC(C)(C)Nc2ccc(Cc3ccc4c(c3)C(C)=CC(C)(C)N4)cc21`: 125%; `CCCN1CCN(c2ccc3nc(-c4ccc5nc(-c6ccc(OCC)cc6)[nH]c5c4)[nH]c3c2)CC1`: -32% (active); `COc1ccc(C(=O)COc2ccc(/C=C3\COc4ccc(OC)cc4C3=O)cc2)cc1`: 122%. Then `CC(=O)O[C@H]1C(=O)[C@@]2(C)[C@H]([C@H](OC(=O)c3ccccc3)[C@]3(O)C[C@H](OC(=O)[C@H](OC(=O)CCC(=O)OC4CCC(S/N=C(N)/N=C(\N)N(C)C)CC4)[C@@H](NC(=O)c4ccccc4)c4ccccc4)C(C)=C1C3(C)C)[C@]1(OC(C)=O)CO[C@@H]1C[C@@H]2O` (some centres not stated), with -8.92% (active); and `CCOc1ccc(-n2nc(C(=O)Nc3cc(OC)c(OC)c(OC)c3)nc2-c2cc(OC)c(OC)c(OC)c2)cc1`, with 80.3%; and `C=C1C(=O)O[C@H]2[C@H]1CC/C(COC(=O)c1cc3cc(OC)ccc3[nH]1)=C\CC[C@@]1(C)O[C@@H]21`, with -71.3% (active). As for `COc1cc(Nc2cc(C)nc(N3CCN(c4ccnc5cc(Cl)ccc45)CC3)n2)cc(OC)c1`, the growth is -24.4% (active). Take `N#CN1CCC[C@H]1C(=O)N1CCc2c(-c3[nH]nc4ncccc34)cccc21`: the growth is -77.5% (active).

With `Cc1cc(C)nc(SC2=C(Nc3cccc(Cl)c3)C(=O)N(Cc3ccccc3)C2=O)n1`, the growth is 78.2% [30 µM]. Then `O=C(COc1cccc(/C=C2\COc3ccccc3C2=O)c1)Nc1nccs1`, with 87.3%; and `C=C(C)C(=O)Nc1ccc(NC(C)C)cc1`, with 148%.
